Assay results: PubChem BioAssay (Tox21)
Inconclusive results are not listed. Where a call stands in place of a potency, no number is given. Unmarked numbers belong to inactive results. The source made the active and inactive calls. Unless noted, calls follow the shape of the dose curve; as a rule, active = well fitted curve in the direction sought with a large enough effect in the repeat runs; inconclusive = weak or mixed curves; inactive = no such curve, though single readings can be large; an effect the other way counts as inactive or inconclusive.

Assays:
[1] = biological target: Nuclear receptor ROR-gamma (Homo sapiens) (UniProt P51449); test: qHTS assay to identify small molecule antagonists of the retinoid-related orphan receptor gamma (ROR-gamma) signaling pathway (AID 1159521; also: nearly all actives have a fitted effect of over 50% in size; also: potency is read from the fitted curve at half-maximal effect); settings: Tet-on RORgamma CHO cells, RORE-luciferase, 16 h; series mostly up to 92.4 µM
In short: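 Luminescence readout (ONE-Glo, 30 min RT) after 16 h doxycycline induction; loss of signal scored as antagonism. CHO cells with TET-inducible RORγ and RORE-LUC reporter; compounds added 2 h before 1 uM final doxycycline.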

[2] = qHTS assay to identify small molecule agonists of the AP-1 signaling pathway - cell viability counter screen (AID 1159525; calls by dose curve; also: nearly all actives have a fitted effect of over 55% in size); settings: ME-180 AP-1-bla cells viability, ATP luminescence, 5 h; series mostly up to 76.8 µM
In short: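 Luminescent ATP readout (Cell Titer Glo, 30 min RT), normalised to DMSO and tetra n-octyl ammonium bromide controls. Cells were ME-180 AP-1-bla in 0.5% dialyzed FBS Opti-MEM, with a 5 h, 37 °C compound exposure.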

[3] = biological target: Retinoic acid receptor RXR-alpha (Homo sapiens) (UniProt P19793); test: qHTS assay to identify small molecule agonists of the RXR signaling pathway (AID 1159527; calls by dose curve; also: nearly all actives have a fitted effect of over 35% in size; also: potency is read from the fitted curve at half-maximal effect); settings: HEK293T RXRa-UAS-bla, beta-lactamase ratio, 16 h; series mostly up to 76.8 µM
Sequence of Retinoic acid receptor RXR-alpha (Homo sapiens) (P19793 whole entry, looked up): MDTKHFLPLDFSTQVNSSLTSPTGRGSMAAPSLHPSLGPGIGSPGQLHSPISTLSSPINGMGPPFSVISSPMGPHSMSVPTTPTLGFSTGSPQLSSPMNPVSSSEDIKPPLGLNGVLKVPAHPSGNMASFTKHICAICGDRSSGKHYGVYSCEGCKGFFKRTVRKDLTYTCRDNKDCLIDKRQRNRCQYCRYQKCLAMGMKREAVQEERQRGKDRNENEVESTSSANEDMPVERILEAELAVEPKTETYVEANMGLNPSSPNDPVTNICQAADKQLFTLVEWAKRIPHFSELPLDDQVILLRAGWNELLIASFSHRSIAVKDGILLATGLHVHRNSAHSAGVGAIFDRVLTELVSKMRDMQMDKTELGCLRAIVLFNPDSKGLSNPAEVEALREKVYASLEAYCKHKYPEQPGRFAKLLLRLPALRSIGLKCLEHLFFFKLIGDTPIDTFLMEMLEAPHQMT
In short: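 Agonist mode; 9-cis retinoic acid positive control. HEK 293T UAS-bla reporter cells, 2% charcoal-stripped FBS, 16 hr compound exposure at 37 C/5% CO2. LiveBLAzer B/G FRET substrate 2 hr RT; ex 405, em 460/530 nm.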

[4] = qHTS assay to identify small molecule antagonists of the retinoic acid receptor (RAR) signaling pathway (AID 1159552; also: nearly all actives have a fitted effect of over 50% in size; also: potency is read from the fitted curve at half-maximal effect); settings: C3RL4 RARE luciferase reporter, retinol-stimulated, 6 h; series mostly up to 92.4 µM
In short: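 Luminescence from a RARE luciferase reporter in C3RL4 cells served as read-out. Cells received compounds together with 1 uM final retinol and incubated 6 hr at 37 C before detection reagent was added for 30 min at room temperature.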

[5] = qHTS assay to identify small molecule antagonists of the retinoid-related orphan receptor gamma (ROR-gamma) signaling pathway - cell viability counter screen (AID 1159520); settings: Tet-on RORgamma CHO cells viability, ATP luminescence, 16 h; series mostly up to 92.4 µM; also: nearly all actives have a fitted effect of over 50% in size
In short: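 Cytotoxicity was read from cellular ATP (CellTiter-Glo luminescence) after 16 hr at 37 C with 1 uM doxycycline induction. The inducer was added 2 hr after compound transfer to Tet-on ROR gamma CHO cells.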

[6] = qHTS assay to identify small molecule agonists of the AP-1 signaling pathway (AID 1159526; calls by dose curve); settings: ME-180 (cervical carcinoma) AP-1-bla reporter, beta-lactamase FRET ratio, 5 h; series mostly up to 76.8 µM
[7] = qHTS assay to identify small molecule agonists of the RXR signaling pathway - cell viability counter screen (AID 1159529); settings: RXR-alpha-bla HEK293T viability, CellTiter-Glo, 16 h; series mostly up to 76.8 µM; also: nearly all actives have a fitted effect of over 50% in size; also: potency is read from the fitted curve at half-maximal effect
In short: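 Luminescence from CellTiter-Glo (30 min, RT) measured viability in the same wells as the beta-lactamase reporter readout. Cells: GeneBLAzer RXR-alpha HEK 293T, 2% charcoal-stripped FBS. Compound exposure 16 hr, 37 C.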

[8] = qHTS assay to identify small molecule antagonists of the retinoid acid receptor (RAR) signaling pathway - cell viability counter screen (AID 1159551); settings: C3RL4 cells viability, ATP luminescence (CellTiter-Glo), 6 h; series mostly up to 92.4 µM; also: nearly all actives have a fitted effect of over 35% in size
In short: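 Cytotoxicity counter screen in C3RL4 cells: 6 h compound exposure with 1 uM retinol (final), viability from cellular ATP by luminescence.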

[9] = qHTS assay to identify small molecule agonists of the retinoic acid receptor (RAR) signaling pathway (AID 1159553); settings: C3RL4 RARE luciferase reporter, agonist, 6 h; series mostly up to 73.3 µM; also: potency is read from the fitted curve at half-maximal effect
In short: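 Agonist activity was scored in C3RL4 cells bearing a retinoic acid response element luciferase construct. Cells were treated with compounds for 6 hr at 37 C, and luciferase signal was measured as luminescence.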

Cc1cc(C)c(O)c(C(C)(C)C)c1
Potency [1]: inactive
Potency [2]: inactive
Potency [3]: inactive
Potency [4]: inactive

COC(=O)c1ccc([N+](=O)[O-])cc1
Potency [5]: inactive
Potency [6]: inactive
Potency [3]: inactive
Potency [7]: inactive
Potency [8]: inactive
Potency [4]: inactive

CCCC(=O)c1cc(O)c(O)cc1O
Potency [7]: inactive

COc1cccc(-c2ccc(/C=C\CN3CCCCCC3)cc2Cl)c1
Potency [7]: 43.4 µM (active)

c1ccc(-c2ccc(C(c3ccccc3)n3ccnc3)cc2)cc1 (stereo unspecified)
Potency [1]: 15 µM (active)
Potency [2]: inactive
Potency [7]: inactive
Potency [8]: inactive
Potency [4]: inactive

CCSCC
Potency [5]: inactive
Potency [6]: inactive
Potency [7]: inactive
Potency [8]: inactive

c1ccc(-c2ccccc2-c2ccccc2)cc1
Potency [5]: inactive
Potency [7]: 43.6 µM (active)
Potency [8]: inactive
Potency [4]: inactive

c1ccc2cc3c4ccccc4c4ccccc4c3cc2c1
Potency [2]: inactive
Potency [3]: inactive
Potency [7]: inactive
Potency [8]: inactive
Potency [4]: inactive
Potency [9]: inactive

CC(c1cc(C(C)(C)C)cc(C(C)(C)C)c1O)c1cc(C(C)(C)C)cc(C(C)(C)C)c1O
Potency [1]: 19.3 µM (active)
Potency [2]: inactive
Potency [6]: inactive
Potency [3]: 3.47 µM (active)
Potency [8]: inactive

CC(C)(C)c1ccc(OC2CCCCC2O)cc1 (stereo unspecified)
Potency [1]: inactive
Potency [4]: inactive

CCc1cccc(C)c1N(C(=O)CS(=O)(=O)O)C(C)COC (stereo unspecified)
Potency [5]: inactive
Potency [3]: inactive
Potency [7]: inactive
Potency [8]: inactive
Potency [4]: inactive

O=C1CCCCCCCCCCCCCC1
Potency [1]: inactive
Potency [2]: inactive
Potency [6]: inactive
Potency [3]: inactive
Potency [7]: inactive
Potency [8]: inactive
Potency [4]: inactive
Potency [9]: inactive

CCCCC/C=C\C=C\C(=O)OCC
Potency [1]: 56.8 µM (active)
Potency [7]: 45.5 µM (active)
Potency [8]: inactive

c1ccc(C[P+](c2ccccc2)(c2ccccc2)c2ccccc2)cc1
Potency [1]: 24.3 µM (active)
Potency [6]: inactive
Potency [8]: inactive

O=S(=O)(c1ccc(OCc2ccccc2)cc1)c1ccccc1O
Potency [7]: inactive

CCCOC(=O)c1ccc(O)cc1
Potency [1]: inactive
Potency [2]: inactive
Potency [6]: inactive
Potency [4]: inactive
Potency [9]: 54.5 µM (active)

C=CC(=O)OCC(Br)CBr (stereo unspecified)
Potency [5]: inactive
Potency [6]: inactive
Potency [3]: inactive
Potency [7]: inactive
Potency [8]: inactive
Potency [4]: inactive

O[Si](c1ccccc1)(c1ccccc1)c1ccccc1
Potency [1]: 24.3 µM (active)
Potency [6]: inactive
Potency [7]: inactive
Potency [8]: inactive

CCCCCCCCCCCCCCCCCCNC(=O)OC1CCN(C(=O)OC[C@H](COC(=O)N(Cc2cccc[n+]2CC)C(=O)c2ccccc2OC)OC)CC1
Potency [1]: 29.8 µM (active)
Potency [7]: 23.9 µM (active)
Potency [4]: 26.6 µM (active)
Potency [9]: inactive

CCC(C)(C)c1ccc(CC(C)CN2C[C@@H](C)O[C@@H](C)C2)cc1 (stereo partly specified)
Potency [1]: inactive
Potency [7]: 12 µM (active)
Potency [4]: inactive

CCc1cccc(CC)c1
Potency [5]: inactive
Potency [6]: inactive
Potency [3]: inactive
Potency [7]: inactive
Potency [8]: inactive
Potency [4]: inactive

CN[C@H]1CC[C@@H](c2ccc(Cl)c(Cl)c2)c2ccc(S(N)(=O)=O)cc21
Potency [1]: 54.5 µM (active)
Potency [7]: 27.5 µM (active)
Potency [8]: inactive

CC/C=C\C/C=C\C/C=C\CCCCCCCC(=O)OC
Potency [2]: inactive
Potency [6]: inactive
Potency [8]: inactive
Potency [4]: inactive

O=C(O)C[C@H](O)C[C@H](O)/C=C/c1c(C2CC2)nc2ccccc2c1-c1ccc(F)cc1
viability change, negative = cytotoxic [2]: 2.51% [at 15.8 µM]
activation [6]: 4.12% [at 15.8 µM]
activation [3]: -9.56% [at 15.8 µM]
activity change, negative = cytotoxicity [8]: 1.42% [at 19 µM]

Oc1cccc2c(O)cccc12
Potency [1]: 68.6 µM (active)
Potency [3]: inactive
Potency [8]: inactive

CCCCCCCC/C=C\CCCCCCCC(=O)N(CCO)CCO
Potency [1]: 30.5 µM (active)
Potency [8]: inactive
Potency [4]: inactive

O=C1Cc2ccccc2C1
Potency [4]: inactive

Oc1ccc2c(c1)CCC2
Potency [5]: inactive
Potency [6]: inactive
Potency [3]: inactive
Potency [7]: inactive
Potency [8]: inactive
Potency [4]: inactive

CC1=C(/C=C/C(C)=C/C=C/C(C)=C\C(=O)O)C(C)(C)CCC1
Potency [1]: inactive
Potency [2]: inactive
Potency [6]: inactive
Potency [8]: inactive
Potency [4]: inactive
Potency [9]: 0.0194 µM (active)
